Measurements as given in PubChem BioAssay AID1720 (National Center for Advancing Translational Sciences (NCATS), 2009).
The other results are listed elsewhere or left out. Inconclusive results are not listed. Unmarked numbers belong to inactive results. Active and inactive are the calls of the source. Cut-off read from the data, not from the text of the source: active = inhibition above about 40%; inconclusive = no clear call, values can overlap the other calls; inactive = below about 18%.

molecular target: Microtubule-associated protein tau (Homo sapiens) (UniProt P10636); test: Sedimentation Assay for Inhibitors of Tau Fibrillization; conditions: recombinant tau K18 P301L (four-repeat tau fragment), sedimentation SDS-PAGE densitometry; at 100 µM; active compounds read high
Sequence (P10636 561-689 P618L limits assumed): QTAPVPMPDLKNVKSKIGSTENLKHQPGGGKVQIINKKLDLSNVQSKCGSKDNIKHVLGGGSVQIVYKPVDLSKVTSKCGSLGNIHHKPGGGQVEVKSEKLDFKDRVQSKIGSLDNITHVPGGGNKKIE
Source text: NIH Molecular Libraries Probe Production Network [MLPCN] NIH Chemical Genomics Center [NCGC] MLPCN Grant: X01 MH083262-01 Assay Provider: Carlo Ballatore, University of Pennsylvania NCGC Assay Overview: The microtubule-associated protein tau is an abundant protein in the axons of neurons that stabilizes microtubules. With its ability to modulate microtubule dynamics, tau contributes directly or indirectly, to key structural and regulatory cellular functions. Particularly important is the influence tau exerts on axonal transport, which allows signaling molecules, trophic factors and other essential cellular constituents to travel along the axons. […] The ability of compounds to block tau fibrillization was assessed using a sedimentation assay. Unlike tau monomers, tau fibrils readily sediment upon centrifugation. Samples from the tau ThT confirmation assay treated with 100 uM compound (AID 1558) were centrifuged and the amount of tau present in the supernatant and pellet was determined. […]
NCGC Assay Protocol Summary: Human K18 P301L tau (15 uM) in assay buffer (20 uM heparin, 12.5 uM Thioflavine T, 100 mM sodium acetate pH 7) was centrifuged at 186,000 x g for 30 min and the supernatant removed from the pellet. Pellets were resuspended in a volume equal to the supernatant and equal amounts of supernatants and pellet were analyzed by SDS-PAGE using a 12.5% acrylamide gel. […]

SMILES	inhibition
CCN(CC)c1ccc2oc(=O)c(C)nc2c1	59% (active)
CC(=O)Nc1sc(C)c2cnn(-c3ccccc3)c(=O)c12	5%
